# MITF TRPM1 HTS = activators of MITF-driven TRPM1 promoter activity in SK-MEL-5 cells. SK-MEL-5 TRPM1-promoter luciferase, 24 h; % of positive control, neutral wells = 0. activation, % at 12.5 µM. 0.75% of 300,000 active. AID 588334;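 active = mean activation of at least 80% with every replicate also reaching 80%; inconclusive = mean reaches 80% but some replicate falls short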
# HSF1 inh = HSF1 inhibition; NIH3T3-HGL HSE-luciferase, MG132-induced, luminescence 8 h; active compounds read low; activity change, negative = inhibition, % at 7.5 µM (by protocol); 0.77% of 300,000 active;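 active = more than half of replicate wells show activity change below -50%, luminescence cut by over half; inconclusive = some wells, but at most half, below -50%; inactive = no replicate well below -50%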;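 note: luciferase reports HSF-1 transcriptional activity via heat shock element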
# Wnt bcat act = Wnt/beta-catenin pathway activation; AID 743398; Wnt/beta-catenin reporter cell assay, activator, plate reader; 1.2% of 300,000 active; activation, % at 9.35 µM; in the data active = activation above about 30%, passing the limit was not always enough; inconclusive = no clear call, values can overlap the other calls
# HSF1 activator = increases HSF-1 driven luciferase reporter signal; 1.7% of 300,000 active; activation, % at 9 µM; NIH3T3-HGL HSF-1 luciferase reporter, MG132, 8 h; 100% = twice DMSO control signal; AID 504408;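 active = mean replicate activation of at least 50% with a set share of replicates each reaching 50%; inconclusive = only one of those two conditions met; inactive = mean below 50% and too few replicates reaching it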
# esBAF inh = blocks esBAF chromatin remodeling in mouse ES cells. Bmi1-luciferase knock-in reporter, 24 h; 100% = twice the neutral-well signal. reporter increase, % at 12.5 µM. 2% of 350,000 active. AID 602393; in the data active = activation above about 40%; inconclusive = no clear call, values can overlap the other calls;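 note: a rise in the Bmi1 reporter signal indicates esBAF inhibition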
# A number is an active result; 0 = inactive; ? = inconclusive; - = not tested or not shown. Sampled rows, rich in hits. Any-hit rate of the full collection: about 3.8%.
SMILES,MITF TRPM1 HTS,HSF1 inh,Wnt bcat act,HSF1 activator,esBAF inh
COc1ccc2c(c1)CC/C2=N\NC(=O)c1ccccc1,0,0,0,0,-
CCc1nnc(NC(=O)c2sc3nc4cc(C)ccc4cc3c2N)s1,-,0,-,0,49
C/C(=N/Nc1ccc(C(=O)O)cc1)c1ccc2c(c1)Nc1ccccc1S2,0,-,0,-,-
COc1ccc(-c2cnn(-c3ccccc3)c2N)cc1OC,0,0,-,0,0
COCC(=O)Nc1ccc2c(c1)OC[C@@H](C)N(C(=O)Cc1ccccn1)C[C@H](C)[C@@H](OC)CN(C)C2=O,-,-,-,-,0
COc1ccc(-c2ccc3c(c2)O[C@H](CN(C)CC2CCOCC2)[C@H](C)CN([C@H](C)CO)S3(=O)=O)cc1,-,-,-,-,0
COc1cccc(NC(=O)c2ccc(OC(F)(F)F)cc2)c1,107.2,0,37.1,0,71.7
CSc1nccc(N/N=C/c2ccccc2)n1,97,0,37,72,0
C[C@@H]1CN([C@@H](C)CO)C(=O)Cc2cc(NC(=O)Nc3ccc(F)cc3)ccc2O[C@@H]1CN(C)C(=O)Nc1cccc2ccccc12,-,-,-,-,0
CCOC(=O)c1c(NC(=O)COC(=O)c2nccnc2N)sc(C(=O)N(C)C)c1C,0,-51,0,0,0
O=C(Nc1cccc(F)c1)Nc1ccccn1,-,0,-,0,0
Cc1ccc(-c2nc3ccccc3[nH]2)cc1NC(=O)c1ccc2c(c1)OCO2,0,0,-,88,45
CNC[C@@H]1Oc2ncc(C#CC3CCCCC3)cc2C(=O)N([C@H](C)CO)C[C@@H]1C,-,-,-,-,0
O=C(C[C@@H]1CC[C@H]2[C@@H](COC[C@H](O)CN2C(=O)Nc2ccccc2)O1)NCc1ccncn1,-,-,-,-,0
C[C@@H]1CN([C@H](C)CO)C(=O)Cc2cc(NC(=O)Nc3ccc(C(F)(F)F)cc3)ccc2O[C@@H]1CN(C)Cc1ccc(Oc2ccccc2)cc1,-,-,-,-,0
NS(=O)(=O)c1ccc(CCNc2ncnc3sccc23)cc1,0,0,0,0,0
Cc1cccc(NC(=O)/C(C#N)=C\c2cn(CC(=O)O)c3ccccc23)c1,0,0,0,0,0
C=CCc1ccc(OCCn2cccc2C=O)c(OC)c1,93,0,-,0,-
O=C(Nc1cccnc1)c1ccc(Br)s1,0,0,-,0,0
CC1CCN(c2ccc3c(c2)S(=O)(=O)c2ccccc2C3=O)CC1,85.6,0,52.2,0,52.7
COc1ccc2c(c1)CC/C2=N\OC(=O)c1ccccc1C,117,0,0,61,-
COCC(=O)N1C[C@@H](C)[C@@H](OC)CN(C)C(=O)c2ccc(NC(=O)Nc3ccccc3)cc2OC[C@@H]1C,-,-,-,-,0
O=C(CSc1ccsc1[N+](=O)[O-])NCc1ccco1,0,0,33,0,-
CCOC(=O)c1c(C)n(C)c2ccc(OCC(O)CNCCc3ccccc3)cc12 (stereo not drawn),0,0,0,77,0
O=C(NCCc1ccccc1)Nc1cccc(Cl)c1,0,0,-,0,-
SMILES,MITF TRPM1 HTS,HSF1 inh,Wnt bcat act,HSF1 activator,esBAF inh
Fc1ccccc1CSc1nnc(-c2cccnc2)o1,0,0,40,0,-
CC(C)C#Cc1ccc2c(c1)O[C@@H](CN(C)C(=O)c1ccccn1)[C@@H](C)CN([C@H](C)CO)S2(=O)=O,-,-,-,-,0
C[C@@H]1CN([C@@H](C)CO)C(=O)c2ccccc2-c2ccccc2CO[C@H]1CN(C)C(=O)Nc1cccc(F)c1,-,-,-,-,0
O=C(NC(=S)NC1CCCCC1)c1ccc(F)cc1,0,0,0,0,60
CCC(=O)N1[C@@H](CO)[C@@H]2c3ccccc3N(C(=O)NC(C)C)C[C@@H]21,-,-,-,-,0
Cc1cccnc1NC(=S)Nc1ncccc1C,101.3,0,0,0,0
O=C(Nc1ccccc1F)Nc1ccccc1F,0,0,54,0,56
Nc1nc(-c2cc(-c3ccccc3)no2)cs1,88.3,0,46.4,0,0
Cc1ccc(OCC(=O)Nc2cccc(O)c2)cc1C,103.7,0,49.4,0,0
Cc1ccc(Cn2cc(S(=O)(=O)c3ccc(C(C)C)cc3)c(=O)c3cc4c(cc32)OCO4)cc1,0,0,0,64,-
CC(=O)N1N=C(c2ccccc2)CC1c1cn(C)c2ccccc12 (stereo not drawn),0,0,90,0,0
CCOC(=O)COc1ccc(C(=O)NC2CCCCC2)cc1,0,0,0,0,0
COc1cccc(C(=O)N2C[C@H]3[C@@H](c4ccccc42)[C@H](CO)N3Cc2ccccc2Cl)c1,-,-,-,-,0
Cc1ccc(Nc2nc(CSc3nnnn3C)cs2)cc1,0,0,0,0,61.3
Nc1ncnc2oc(-c3ccco3)c(-c3ccco3)c12,0,-53.1,-,0,0
CCCC(=O)Nc1ccc2c(c1)OC[C@@H](C)N(C(=O)c1cnccn1)C[C@@H](C)[C@@H](OC)CN(C)C2=O,-,-,-,-,0
CCOC(=O)CNC(c1ccccc1)c1cc(Br)ccc1NC(=O)CCN1CCOCC1 (stereo not drawn),0,0,0,63,0
Cc1ccc(NC(=O)Nc2ccc3c(c2)C(=O)N(C)[C@@H]2CC[C@H](CC(=O)O)O[C@@H]2CO3)cc1,-,-,-,-,0
Cc1cc(N2CCN(C)CC2)nc2ccc(NC(=O)c3cccnc3Cl)cc12,-,-59,0,0,0
CCCc1ccc(OCc2nc(-c3ccc(NC(=O)c4ccco4)cc3)no2)cc1,0,0,-,0,62
Cc1ccc(NC(=O)Cc2ccccc2)c(C)c1,-,0,-,0,-
C[C@@H]1CCCCO[C@@H](CN(C)C(=O)Nc2ccccc2)[C@H](C)CN([C@@H](C)CO)C(=O)c2cc(NC(=O)c3ccccc3)ccc2O1,-,-,-,-,0
O=C(c1ccccc1)n1c2ccccc2c(=O)n1-c1ccccc1CCl,-,-,-,-,87
Cc1ccc(COn2c(-c3ccc(Cl)cc3)nc3ccc([N+](=O)[O-])cc32)cc1,102,0,42,0,54
CN(C)C(=O)C[C@@H]1CC[C@H]2[C@@H](COC[C@H](O)CN2Cc2nccs2)O1,-,-,-,-,0
SMILES,MITF TRPM1 HTS,HSF1 inh,Wnt bcat act,HSF1 activator,esBAF inh
CC(C(=O)N1CCOCC1)N1C(=O)c2cccc3cccc(c23)C1=O (stereo not drawn),0,0,33,0,-
O=C(CNC(=O)c1cccs1)c1ccc(Cl)cc1,130,0,0,0,0
CCC(=O)Nc1c(C(=O)Nc2cccc(OC)c2)oc2ccccc12,0,0,-,0,43
NC(=O)c1ccc(NC(=O)c2ccc3c(c2)OCO3)cc1,88.3,-,0,-,0
CCCCNC1=CC(=O)C(=O)c2ccccc21,0,0,0,0,-
C=CCNc1nc(-c2ccc3c(c2)OCCO3)cs1,0,0,41.7,0,0
Cn1c(-c2ccccc2)cnc1SCc1nc2ccccc2c(=O)[nH]1,-,0,-,104.3,-
CCCN1[C@@H]2Cn3c(ccc(C4=CCCC4)c3=O)[C@H]1[C@@H](C(=O)N(C)C)[C@@H]2CO,-,-,-,-,0
